Measurements published in PubChem BioAssay (EPA / NIEHS).
Where “and” joins values, the source holds several entries; their conditions need not be identical. Identical values can stand only once. Some compounds were tested as several samples or in several runs, with calls that do not always agree. Calls of active or inactive are those of the source. How the source made its calls: active means hit-call score of the fitted dose curve at least 0.9, where 1 is the maximum; inactive means score below 0.9.

Legend:
[1] = APR_HepG2_CellLoss_72hr: Apredica 72-hour HepG2 Assay for Cell Loss (AID 2282915); conditions: high-content imaging
Method in brief: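 HepG2 cells exposed 72 h to compound at 0.39–200 uM (10 concentrations, duplicate) in 0.5% DMSO. Fixed with 3.7% formaldehyde and Hoechst 33342-stained. Imaged at 20x; nuclear count gives cell number, fitted bidirectionally versus DMSO.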

[2] = APR_HepG2_P-H2AX_72hr: Apredica 72-hour HepG2 Assay for H2AX Phosphorylation (AID 2282916); conditions: imaging, actives raise or lower the signal;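 further: phospho-histone H2A.x immunostain intensity per cell marking DNA damage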
Method in brief: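 Phospho-histone H2A.x immunofluorescence, multiplexed with Hoechst and c-Jun, quantified by high-content imaging. Compounds applied to HepG2 for 72 h across ten concentrations (0.39–200 uM, 0.5% DMSO), in duplicate; DMSO baseline.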

[3] = APR_HepG2_MitoMembPot_72hr: Apredica 72-hour HepG2 Assay for Mitochondrial Membrane Potential (AID 2282917); conditions: imaging, actives raise or lower the signal
Method in brief: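 HepG2 cells dosed 72 hr with compound at 0.39–200 uM in duplicate, 0.5% v/v DMSO final. Mitochondria stained with 250 nM MitoTracker Red CMXRos for 30 min before formaldehyde fixation, imaged by high-content fluorescence; bidirectional fit versus DMSO.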

[4] = APR_HepG2_MitoticArrest_72hr: Apredica 72-hour HepG2 Assay for Mitotic Arrest (AID 2282918); conditions: high-content imaging, actives raise or lower the signal
Method in brief: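 HepG2 cells treated 72 h at 0.39–200 uM, 0.5% DMSO final; formaldehyde-fixed, stained with Hoechst 33342 and phospho-histone H3 antibody, imaged by high-content fluorescence; bidirectional fit versus DMSO.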

[5] = APR_HepG2_MicrotubuleCSK_72hr: Apredica 72-hour HepG2 Assay for Microtubule CSK Stabilty (AID 2282919); conditions: HepG2 microtubule cytoskeleton, high-content imaging, actives raise or lower the signal
Method in brief: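 HepG2, 72 hr cmpd exposure, 0.39–200 uM (10 pts, duplicate), 0.5% DMSO. 3.7% formaldehyde fix, 0.5% Triton perm, anti-alpha-tubulin/Cy5 plus Hoechst. HCS fluorescence intensity; bidirectional fit vs DMSO baseline; taxol as positive control.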

[6] = APR_HepG2_P-H2AX_24hr: Apredica 24-hour HepG2 Assay for H2AX Phosphorylation (AID 2282920); conditions: high-content imaging, actives raise or lower the signal
Method in brief: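 HepG2 cells dosed 24 h at 0.39–200 uM (10 points, duplicate, 0.5% DMSO final). Formaldehyde-fixed and permeabilized, then immunostained for phospho-H2A.x with Hoechst. Fluorescence quantified by high-content imaging, fitted bidirectionally versus DMSO.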

[7] = APR_HepG2_StressKinase_72hr: Apredica 72-hour HepG2 Assay for Stress Kinase (AID 2282921); conditions: HepG2 stress kinase (phospho-c-Jun) imaging, actives raise or lower the signal
Method in brief: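 Stress kinase signal is phospho-c-Jun immunofluorescence (1:500 primary, Cy3 secondary) in fixed, permeabilized human HepG2 cells imaged at 20x. Exposure lasted 72 hr over ten concentrations from 0.39 to 200 uM, 0.5% DMSO, in duplicate. Bidirectional fit versus DMSO.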

[8] = APR_HepG2_StressKinase_24hr: Apredica 24-hour HepG2 Assay for Stress Kinase (AID 2282922); conditions: HepG2 stress kinase (phospho-c-Jun) imaging, actives raise or lower the signal
Method in brief: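 Read-out: phospho-c-Jun immunofluorescence (Cy3 secondary) quantified by high-content imaging at 20x, nuclei defined by Hoechst 33342. Human HepG2 liver cells dosed 24 hr, 0.39–200 uM, DMSO 0.5% v/v; gain or loss of signal fitted relative to DMSO.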

[9] = APR_HepG2_p53Act_72hr: Apredica 72-hour HepG2 Assay for p53 Activation (AID 2282923); conditions: high-content imaging, actives raise or lower the signal;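 further: average cellular p53 protein immunofluorescence intensity in HepG2 cells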
Method in brief: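 After 72 h with compound (ten points, 0.39 to 200 uM, final DMSO 0.5% v/v), fixed HepG2 cells were labelled with sheep anti-p53 and Hoechst 33342 and imaged; gain or loss versus DMSO scored.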

[10] = ATG_CRE_CIS: Attagene CIS-FACTORIAL HepG2 Assay for human cAMP Responsive Element (CRE) binding protein 3 (AID 2282926); conditions: HepG2 CRE cis-reporter, Attagene multiplexed mRNA; actives raise or lower the signal
Method in brief: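 Induced reporter mRNA from a CRE cis element, measured in HepG2 among many multiplexed units at 24 h. Detection used RT-PCR plus capillary electrophoresis of fluorescent fragments; DMSO served as negative control.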

[11] = target: CCAAT/enhancer-binding protein beta (Homo sapiens) (UniProt P17676); assay: ATG_C_EBP_CIS: Attagene CIS-FACTORIAL HepG2 Assay for human CCAAT/Enhancer Binding Protein (C/EBP) beta (AID 2282927); conditions: HepG2 Attagene cis-factorial transcription factor reporter; actives raise or lower the signal
Method in brief: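 HepG2, transient MRTU transfection, 24 h treatment. RT-PCR plus CE fluorescence; DMSO negative control, bidirectional fit.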

[12] = ATG_CMV_CIS: Attagene CIS-FACTORIAL HepG2 Assay for human CMV (Internal Marker) (AID 2282928); conditions: HepG2 CMV promoter reporter, transcription factor profiling; actives raise or lower the signal;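 further: endpoint acts as a background internal control marker rather than a target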
Method in brief: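 Readout: fluorescent reporter cDNA fragments separated by capillary electrophoresis after RT-PCR and HpaI cut. Cells: HepG2 carrying transfected cis-promoter reporter constructs, dosed 24 h. Endpoint serves as background internal-marker control, fit bidirectionally versus DMSO.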

[13] = ATG_DR4_LXR_CIS: Attagene CIS-FACTORIAL HepG2 Assay for human Liver X Receptor (LXR), DR4 submotif (AID 2282929); conditions: HepG2 Attagene DR4 cis-reporter, mRNA transcription; actives raise or lower the signal
Method in brief: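 Cells were transfected with multiple reporter transcription units, exposed to chemicals for 24 hours, then lysed for RNA. Reporter mRNA induction was measured by RT-PCR with capillary electrophoresis detection and fitted in both directions relative to DMSO.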

[14] = ATG_AP_1_CIS: Attagene CIS-FACTORIAL HepG2 Assay for human Activator Protein 1 (AP-1) (AID 2282931); conditions: HepG2 Attagene cis-factorial AP-1 reporter mRNA; actives raise or lower the signal
Method in brief: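 Endogenous transcription-factor activity in human HepG2 liver cells is read through a cis-promoter reporter transcript, sampled 24 h after dosing. Detection uses RT-PCR with capillary electrophoresis; values come from bidirectional fitting relative to DMSO.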

[15] = ATG_AP_2_CIS: Attagene CIS-FACTORIAL HepG2 Assay for human Activator Protein 2 (AP-2) (AID 2282932); conditions: HepG2 AP-2 cis-reporter, Attagene transcription factor profiling; actives raise or lower the signal
Method in brief: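 Liver-derived HepG2 line, cis-reporter system measuring endogenous factors; 24 h dosing; reporter mRNA detected by fluorescent RT-PCR and capillary electrophoresis.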

[16] = ATG_BRE_CIS: Attagene CIS-FACTORIAL HepG2 Assay for human Bone Morphogenetic Protein (BMP) Response Element (BRE) (AID 2282933); conditions: HepG2 BMP response element reporter, Attagene transcription factor profiling; actives raise or lower the signal
Method in brief: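 HepG2 cells transiently transfected with multiplexed cis-element reporter units were dosed with chemical for 24 h. Reporter mRNA was measured by RT-PCR with fluorescent labelling, HpaI digestion and capillary electrophoresis; bidirectional fitting relative to DMSO.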

[17] = target: Retinoic acid receptor alpha (Homo sapiens) (UniProt P10276); assay: ATG_DR5_RAR_CIS: Attagene CIS-FACTORIAL HepG2 Assay for human Retinoic Acid Receptor Alpha (RARE), DR5 submotif (AID 2282934); conditions: HepG2 Attagene cis-factorial RARE DR5 reporter, mRNA; actives raise or lower the signal;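 on AC50: reporter responds to endogenous RAR alpha beta and gamma in HepG2 not RARA alone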
Method in brief: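 After 24 h of chemical exposure, transiently transfected HepG2 cells were lysed for total RNA; the DR5-regulated reporter transcript was quantified via RT-PCR and capillary electrophoresis, with activity fitted bidirectionally against DMSO.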

[18] = target: Aryl hydrocarbon receptor (Homo sapiens) (UniProt P35869); assay: ATG_Ahr_CIS: Attagene CIS-FACTORIAL HepG2 Assay for human Aryl Hydrocarbon Receptor (Ahr) (AID 2282930); conditions: HepG2 AhR cis-factorial reporter transcription; actives raise or lower the signal
Method in brief: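 Endogenous factor activity is tracked through cis-promoter reporter units transfected into HepG2 cells. Transcript levels at 24 h are read by fluorescent RT-PCR and capillary electrophoresis, with activity in either direction scored relative to DMSO.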

[19] = APR_HepG2_NuclearSize_72hr: Apredica 72-hour HepG2 Assay for Nuclear Size (AID 2282925); conditions: high-content imaging, actives raise or lower the signal
Method in brief: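 Read-out: nuclear diameter from Hoechst 33342 images (ArrayScan, 20x, six fields/well), via cell-cycle image analysis. HepG2 were dosed 0.39–200 uM for 72 hr in 0.5% DMSO. Bidirectional fit relative to DMSO.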

Measured: AC50

Chain of CCAAT/enhancer-binding protein beta (Homo sapiens) (P17676 whole entry, looked up): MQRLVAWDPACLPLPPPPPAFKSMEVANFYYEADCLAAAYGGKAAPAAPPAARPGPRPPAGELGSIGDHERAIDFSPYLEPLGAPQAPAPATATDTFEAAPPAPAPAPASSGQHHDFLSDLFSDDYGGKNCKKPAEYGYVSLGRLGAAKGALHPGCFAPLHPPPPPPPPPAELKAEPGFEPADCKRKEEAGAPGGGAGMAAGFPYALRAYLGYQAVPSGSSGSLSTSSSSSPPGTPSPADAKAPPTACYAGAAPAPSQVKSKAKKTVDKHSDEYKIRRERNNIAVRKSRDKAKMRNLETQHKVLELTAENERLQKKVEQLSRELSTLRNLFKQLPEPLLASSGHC
Chain of Retinoic acid receptor alpha (Homo sapiens) (P10276 whole entry, looked up): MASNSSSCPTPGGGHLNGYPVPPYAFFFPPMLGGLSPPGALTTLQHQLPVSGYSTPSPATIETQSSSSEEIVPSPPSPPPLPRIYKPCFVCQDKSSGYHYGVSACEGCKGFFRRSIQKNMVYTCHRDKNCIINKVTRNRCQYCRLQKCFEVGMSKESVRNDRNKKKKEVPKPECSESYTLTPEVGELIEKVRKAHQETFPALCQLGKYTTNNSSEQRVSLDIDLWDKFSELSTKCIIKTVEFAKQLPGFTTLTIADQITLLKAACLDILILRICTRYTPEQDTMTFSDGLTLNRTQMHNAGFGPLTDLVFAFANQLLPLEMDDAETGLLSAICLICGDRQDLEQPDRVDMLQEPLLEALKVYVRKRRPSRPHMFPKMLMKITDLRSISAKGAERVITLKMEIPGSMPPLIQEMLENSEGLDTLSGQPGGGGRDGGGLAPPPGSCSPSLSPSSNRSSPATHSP
Chain of Aryl hydrocarbon receptor (Homo sapiens) (P35869 whole entry, looked up): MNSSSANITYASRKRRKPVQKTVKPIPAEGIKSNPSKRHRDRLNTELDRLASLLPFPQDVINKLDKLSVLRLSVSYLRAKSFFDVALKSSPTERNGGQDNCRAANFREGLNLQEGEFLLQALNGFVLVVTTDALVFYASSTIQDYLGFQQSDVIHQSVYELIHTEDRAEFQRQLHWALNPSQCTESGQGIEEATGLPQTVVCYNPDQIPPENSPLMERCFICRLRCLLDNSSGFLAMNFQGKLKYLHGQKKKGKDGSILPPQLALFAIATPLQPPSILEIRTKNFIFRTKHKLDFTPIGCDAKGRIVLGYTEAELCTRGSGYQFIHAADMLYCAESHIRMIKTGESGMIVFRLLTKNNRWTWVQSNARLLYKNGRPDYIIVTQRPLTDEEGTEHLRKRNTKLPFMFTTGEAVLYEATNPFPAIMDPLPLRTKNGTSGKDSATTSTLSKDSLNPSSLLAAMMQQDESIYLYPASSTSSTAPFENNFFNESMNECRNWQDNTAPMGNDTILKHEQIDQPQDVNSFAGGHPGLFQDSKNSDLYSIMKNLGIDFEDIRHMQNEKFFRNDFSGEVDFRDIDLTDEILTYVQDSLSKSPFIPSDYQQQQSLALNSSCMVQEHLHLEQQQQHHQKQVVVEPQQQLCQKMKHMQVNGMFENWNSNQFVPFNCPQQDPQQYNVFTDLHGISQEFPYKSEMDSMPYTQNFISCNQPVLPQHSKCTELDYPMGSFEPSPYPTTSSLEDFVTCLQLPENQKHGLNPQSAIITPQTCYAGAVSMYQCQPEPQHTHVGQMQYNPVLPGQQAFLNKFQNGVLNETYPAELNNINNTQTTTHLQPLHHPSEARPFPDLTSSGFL

c1ccc2cc3c(ccc4ccccc43)cc2c1
active: [1] 9.42 µM | [3] 73.6 µM | [4] 27.6 µM | [6] 51 µM | [13] 1.7 µM and 1.25 µM and 3.19 µM | [14] 2.33 µM
inactive: [2] | [5] | [7] | [8] | [9] | [10] | [11] | [12] | [13] | [14] | [15] | [16] | [17]

FC(F)(I)C(F)(F)C(F)(F)C(F)(F)C(F)(F)C(F)(F)I
active: [12] 9.48 µM
inactive: [10] | [11] | [13] | [18] | [14] | [15] | [16] | [17]

CCCCCCCCOC(=O)CCCCCCCCC(=O)OCCCCCCCC
not listed: [19]
inactive: all other assays above

C[C@@H]1C[C@H]2[C@@H]3CCC4=CC(=O)C=C[C@]4(C)[C@@]3(F)[C@@H](O)C[C@]2(C)[C@@]1(O)C(=O)COP(=O)(O)O
active: [1] 6.32 µM | [2] 1.09 µM | [3] 45.1 µM | [4] 1.12 µM | [6] 16 µM | [9] 1.45 µM
not listed: [17] | [19]
inactive: all other assays above

Cc1cc(CCN2CCN(c3nsc4ccccc34)CC2)cc2c1NC(=O)CC2(C)C
inactive: [3] | [7] | [8] | [19] | [10] | [18] | [15] | [16]
active: [1] 30.9 µM | [2] 11.2 µM | [4] 39.7 µM | [5] 37.6 µM | [6] 22 µM | [9] 33.8 µM | [11] 7.43 µM | [13] 2.82 µM | [14] 3.21 µM | [17] 3.74 µM
